Laboratory results reported in the supplement of paper PMC6555819.

Key:
Assay in all cases: PBM binding z-score (relative to random genomic background probes); higher = stronger binding; sequences stand for … in GC…GCGATTGACAGCGTAGAATGAAGG
[1] = tested on: FXR:RXRa (NR concentration 270 nM, RXRa partner concentration 90 nM)
Outline: (§1)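 On custom Agilent 4×180K arrays, double-stranded probes with 34-nt variable regions carried direct-repeat seeds, single-nucleotide variants, half-site ablations or random human genomic background. Ligand-free nuclear receptor dimers were applied for 1 h, and binding was read with antibodies against each partner (one per run). Binding z-scores come from regression-normalized fluorescence, with the random background probes as reference.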

[2] = tested on: LXRa:RXRa (NR concentration 270 nM, RXRa partner concentration 90 nM)
Outline: as §1

[3] = tested on: LXRa homodimer (NR concentration 270 nM)
Outline: as §1

[4] = tested on: LXRb:RXRa (NR concentration 270 nM, RXRa partner concentration 90 nM)
Outline: as §1

[5] = tested on: LXRb homodimer (NR concentration 270 nM)
Outline: as §1

[6] = tested on: PPARa:RXRa (NR concentration 270 nM, RXRa partner concentration 90 nM)
Outline: as §1

[7] = tested on: PPARg:RXRa (NR concentration 180 nM, RXRa partner concentration 90 nM)
Outline: as §1

[8] = tested on: PPARg:RXRa 270nM:90nM, anti-RXR (NR concentration 270 nM, RXRa partner concentration 90 nM)
Outline: as §1

[9] = tested on: PPARg:RXRa 30nM:10nM, anti-RXR (NR concentration 30 nM, RXRa partner concentration 10 nM)
Outline: as §1

[10] = tested on: PPARg:RXRa 90nM:30nM, anti-RXR (NR concentration 90 nM, RXRa partner concentration 30 nM)
Outline: as §1

[11] = tested on: PPARg:RXRa DBDmut IVT, anti-RXR (DBD mutation: RXRa K156A/R161A, NR concentration 270 nM, RXRa partner concentration 90 nM)
Outline: as §1

[12] = tested on: PPARg:RXRa IVT, anti-PPARg (NR concentration 270 nM, RXRa partner concentration 90 nM)
Outline: as §1

[13] = tested on: PPARg DBDmut:RXRa IVT, anti-PPARg (DBD mutation: PPARg1 K132A/R137A, NR concentration 270 nM, RXRa partner concentration 90 nM)
Outline: as §1

[14] = tested on: PPARg DBDmut IVT, anti-PPARg (DBD mutation: PPARg1 K132A/R137A, NR concentration 270 nM)
Outline: as §1

[15] = tested on: PPARg homodimer (NR concentration 180 nM)
Outline: as §1

[16] = tested on: PXR:RXRa (NR concentration 270 nM, RXRa partner concentration 90 nM)
Outline: as §1

[17] = tested on: PXR homodimer (NR concentration 270 nM)
Outline: as §1

[18] = tested on: RARa:RXR (NR concentration 270 nM, RXRa partner concentration 90 nM)
Outline: as §1

[19] = tested on: RARa homodimer (NR concentration 270 nM)
Outline: as §1

[20] = tested on: RARb:RXRa (NR concentration 270 nM, RXRa partner concentration 90 nM)
Outline: as §1

Sequence	PBM binding z-score [1]	PBM binding z-score [2]	PBM binding z-score [3]	PBM binding z-score [4]	PBM binding z-score [5]	PBM binding z-score [6]	PBM binding z-score [7]	PBM binding z-score [8]	PBM binding z-score [9]	PBM binding z-score [10]	PBM binding z-score [11]	PBM binding z-score [12]	PBM binding z-score [13]	PBM binding z-score [14]	PBM binding z-score [15]	PBM binding z-score [16]	PBM binding z-score [17]	PBM binding z-score [18]	PBM binding z-score [19]	PBM binding z-score [20]
ATCTCTAGGTAAAGATAGTTCAGGGAATGCAAAT	0.392	3.65	0.565	0.755	0.535	1.06	0.543	0.544	0.404	0.317	2.05	1.37	1.02	0.575	0.895	0.937	0.399	0.601	1.17	0.787
GATACAGGGTCAAGGCCACAGTACGCGTATTGAT	6.86	4.11	0.0617	3.76	-0.0921	5.98	6.37	5.82	2.54	4.69	2.24	4.31	0.644	0.508	2.25	4.14	0.451	4.64	0.787	4.67
GGATCGAGGGCAAGTTGATAGCAGAGTTTGATGG	0.982	0.317	-0.184	0.122	0.0808	1.42	0.962	0.758	0.0505	0.387	3.34	2.56	-0.16	-0.137	1.07	0.76	0.825	0.165	0.158	2.49
TCTTCTAGGTCAGTTGGTCAGCTAACGAGCTGCC	2.21	1.87	0.567	1.71	3.5	2.99	3.77	4.43	4.38	4.54	6.39	6.42	3.22	3.33	2.21	1.3	0.447	1.58	1.05	3.79
ACTATTAGTTGAGACGAAGGCAACCGATAGGTTG	-0.426	-0.372	-0.315	-0.554	0.221	-0.644	0.452	-0.4	-0.441	-0.372	-0.511	-0.28	1.16	0.396	0.149	-0.912	-0.243	-0.552	0.662	-0.23
ATAGACAGGTGAGTGAAGGTAACTCAGCTGGACG	0.729	0.567	-0.416	-0.043	0.00945	0.437	0.69	0.369	0.155	0.444	-0.0175	0.973	0.246	0.208	0.132	0.352	0.0205	0.959	-0.0264	0.603
CCTCGGAGGACAGAAGGTCAGAGCCGTCCGCTTT	1.62	1.72	0.422	1.2	-0.824	1.93	-0.186	0.948	-0.897	0.277	0.172	-0.13	-1.85	-1.98	1.7	1.78	-0.366	2.37	0.4	3.24
ATACCAAGGTGATCGTGAAGTCGTTGATACTAAC	0.402	0.225	0.0745	0.448	-0.0277	0.429	0.37	0.481	-0.0865	0.2	0.462	1.26	0.643	0.615	0.766	0.468	-0.0567	0.548	0.427	0.582
GCATATAGGTAATACAAGGGGAAAGTCCGATTGT	0.256	0.159	0.0811	-0.078	-0.118	0.754	0.908	0.64	0.337	0.269	4.01	2.14	0.831	0.956	0.379	-0.118	0.0351	0.489	0.339	-0.122
CGTCAAAGTACAACTAAGGTAACGTAAAGCACGC	0.707	0.122	0.142	0.219	0.198	0.548	0.918	0.504	0.132	0.467	0.337	0.863	-0.144	0.398	0.606	0.34	0.247	2.1	0.546	1.34
ATCGAAAGGTCGACGACGTGAGTATACACCGTTT	3.9	3.08	-0.00126	2.61	0.501	4.21	2.29	2.7	0.988	1.77	0.416	1.22	1.4	1.43	1.37	2.32	-0.182	3.07	0.0928	3.72
CAAACTAAGTCAAGGTCAAAGTCGGTTTGTGCCA	4.9	5.29	5.4	4.15	1.52	4.7	2.82	3.64	1.62	2.78	2.53	3.35	0.787	0.588	2.93	4.73	2.29	4.9	1.46	4.13
ATCGAAAGGTGGAAGGTGAGTATACCCACCCGAA	0.216	0.0772	-0.308	0.022	-0.0817	1.53	1.53	2.05	0.816	1.58	-0.723	0.561	0.498	0.266	0.464	0.15	-0.16	0.474	-0.403	0.83
GCATATAGGTAATGCAAGGTGAAAGTCCGATTGT	0.366	1.83	-0.0493	0.568	-0.489	1.74	1.05	1.15	0.286	0.74	4.12	3.49	0.246	0.658	0.642	0.573	0.208	1.73	0.262	0.407
CGAACTAGGACATTGACAGGACAGTGAATAGTAA	-0.0957	-0.0769	0.0961	-0.38	-0.79	0.451	0.933	0.247	0.384	0.344	4.34	3.36	1.39	0.241	0.296	-0.136	0.135	-0.244	-0.0168	0.136
GCTAGCAGGCCATTTGGGACACTCAATGACGGGC	-0.491	-0.668	-0.545	-1.16	-1.04	-0.523	0.681	-0.463	-0.719	-0.835	0.822	0.411	-0.432	-0.76	-1.04	-0.714	-0.736	-0.559	-0.547	-0.00778
TCTATTAGTTGAAGTGCAACCGACGAGTCCGTTT	0.802	0.953	0.178	0.755	0.464	1.02	-0.119	2.15	3.77	2.88	2.28	0.306	0.956	1	0.829	0.982	1.24	0.832	0.781	0.825
ACAGACAGGTGATGAAGGGAACTCAGGCTATCAT	-0.0225	-0.0438	-0.158	-0.298	-0.495	-0.115	0.754	0.00384	0.0362	-0.027	0.344	0.145	0.471	-0.0521	0.0738	-0.382	0.482	-0.121	0.0733	0.0899
TGAATGAGGTTATAAGATCAGGCAACGTTGCAAA	1.34	1.51	-0.418	1.22	-0.11	2.69	1.48	2.02	1.21	1.73	0.78	1.81	1.1	0.207	0.125	0.75	-0.349	1.52	0.212	1.24
GCGACTGGGGCAAAGCCGGTTACCATAAGGTTGG	-0.281	-0.532	-0.832	-0.581	-1.01	0.472	0.627	0.491	-0.849	-0.0511	3.46	2.75	-0.287	-1.49	-0.424	-0.547	-0.627	-0.45	-0.427	0.632
ATCTCTAGGTAAGACTCCGTTCAGTGAAGAACGC	0.49	0.425	0.698	0.0873	0.894	-0.00199	0.087	0.169	0.111	0.441	2.22	1.25	0.571	0.804	1.16	0.0673	0.0511	0.105	0.882	0.229
AATACAGGGTCACTAGGCCAGAATAGGTACGAAT	6.2	5.06	1.04	4.11	1.02	5.95	7.89	6.5	2.7	5.33	3.44	5.78	1.66	1.79	2.05	3.16	0.787	4.21	1.45	4.27
CCGTACGGGTCACGAGGTTATAGCACGACGAGCG	6.63	4.94	0.31	4.08	-0.283	5.88	6.72	6.37	2.37	4.99	2.29	3.93	0.613	-0.38	2.82	4.73	-0.215	6.42	1.17	4.48
ATCTCTAGGTGAAGATAGTTCAGTGAATGCAAAT	0.203	1.02	0.126	0.441	0.00986	1.69	1.75	1.55	0.448	0.885	4.18	4.44	0.653	1.5	0.717	1.58	0.667	0.801	0.811	1.29
ATATGTAGGTTACATCCGGGTCGTTCAGGCTATG	1.06	2.86	0.557	1.67	0.653	3.5	5.18	4.47	1.66	3.49	7.59	7.22	2.21	1.61	1.23	1.64	0.721	1.35	0.787	1.49
AGTAAAAGTTCAGGACGAGGTAACGTAAAGCACG	3.83	3.28	1.42	1.75	0.493	2.63	1.81	2.14	0.671	1.29	-0.481	0.814	0.943	1.31	1.74	2.71	1.45	2.39	0.986	3.85
AGAATGAGGTTATTAAGATCAGGGATTTGCGGTC	1.64	1.59	0.335	1.29	0.376	2.39	1.5	1.92	0.623	1.21	3.56	2.51	1.03	0.211	0.911	1.23	0.655	1.64	0.863	1.37
ATCGAAGGGTCGACGAGGTGAGTATACACCGTTT	1.51	0.812	-0.587	0.951	-0.33	2.44	1.3	0.831	0.448	0.6	-0.299	0.882	-0.145	0.665	0.411	1.11	-0.598	2.02	-0.471	2.3
